CYP2C19 activ – activators of human cytochrome P450 2C19 | recombinant CYP2C19, luciferin-H EGE luminescence; hits give high values; 0 = fully inhibited enzyme, 1 = untreated enzyme | 96,000 tested, under 10 active | activation factor at 5 µM;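 active = activation factor of at least 2 at 5 µM in the primary screen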;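 note: 0 = wells with 2.5 mM tranylcypromine and 1 = vehicle-only wells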
Target sequence (P33261 whole entry, looked up): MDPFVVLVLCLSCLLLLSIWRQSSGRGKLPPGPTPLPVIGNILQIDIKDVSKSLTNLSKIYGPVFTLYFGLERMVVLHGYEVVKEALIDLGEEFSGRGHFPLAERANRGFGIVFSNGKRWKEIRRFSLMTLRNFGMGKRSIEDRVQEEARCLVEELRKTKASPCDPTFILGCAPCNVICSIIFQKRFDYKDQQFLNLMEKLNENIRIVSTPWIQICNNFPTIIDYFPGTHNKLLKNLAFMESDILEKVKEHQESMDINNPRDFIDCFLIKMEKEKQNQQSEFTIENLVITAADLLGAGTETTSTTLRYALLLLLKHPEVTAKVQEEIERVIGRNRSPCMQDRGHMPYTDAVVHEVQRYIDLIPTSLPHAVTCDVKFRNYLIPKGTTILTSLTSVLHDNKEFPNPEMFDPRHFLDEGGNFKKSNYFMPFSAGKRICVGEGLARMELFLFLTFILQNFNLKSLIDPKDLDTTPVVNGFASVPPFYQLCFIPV
CYP2C9 inhib – human CYP2C9 inhibition; P11712; 96,000 compounds, 20% hits; AID 777; inhibition, % at 5 µM; CYP2C9 Supersomes, luciferin-H conversion, luminescence;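 active = blocking of liver enzyme CYP2C9 beyond about 50% at 5 µM, limit read from the data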
DAT uptake mod – changed human dopamine transporter uptake under cocaine IC80; Q01959; LLC-PK1 hDAT cells, [14C]-dopamine uptake with cocaine IC80; actives deviate in either direction; B-score at 10 µM; 110,000 compounds, 1.3% hits; AID 449768;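 active = Z score or B-score, a plate-position-corrected score, falls beyond the plate's 99.7% confidence bounds, in either direction; inactive = both scores lie inside the 99.7% bounds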;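 note: scored against the spread of the other compound wells on the same plate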
CYP2C9 activ – increases human cytochrome P450 2C9 activity | P11712 | recombinant CYP2C9, luciferin-H conversion, luminescence; hits give high values; factor 1 = untreated enzyme, 0 = blocked | activation factor at 5 µM | 96,000 compounds, 1.4% hits;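 active = activation factor of 2 or more for CYP2C9 at a 5 µM dose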;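 note: 0 = sulfaphenazole-blocked wells and 1 = vehicle-only wells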
D1 allo mod – allosteric modulators of human D1 dopamine receptor | P21728 | HEK293 D1, CRE-luciferase, dopamine EC30 potentiation; actives deviate in either direction | B-score at 10 µM | 58,000 compounds, 5.9% hits | AID 641;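 active = luminescence count or its row- and column-corrected plate score outside the 99.7% band of the plate's sample wells, on either side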
CYP2C19 inhib – inhibitors of human CYP2C19; P33261; CYP2C19 Supersomes, luciferin-H EGE luminescence, 30 min; inhibition, % at 5 µM; 96,000 compounds, 21% hits; AID 778;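 active = CYP2C19 inhibition above a set limit at 5 µM in the primary screen, cut at about 50% in these data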;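 note: plate controls were negative control wells for no effect and 2.5 mM tranylcypromine positive control for full effect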
* = called active by the depositor; / = no result shown. This is a sample that favours compounds with a hit; in the whole collection about 28% have one here.

SMILES | CYP2C19 activ | CYP2C9 inhib | DAT uptake mod | CYP2C9 activ | D1 allo mod | CYP2C19 inhib
Cc1cccc(C)c1OCC(=O)Nc1cccc(-c2nnc(-c3ccccc3)o2)c1 | 0.5 | 90* | 1.2 | 0.1 | / | 55*
c1ccc2oc(-c3ccc(Nc4nc(N5CCCCC5)nc(N5CCOCC5)n4)cc3)nc2c1 | 1 | 18 | / | 0.8 | / | 4
COc1ccc(OC)c(NS(=O)(=O)c2ccc3c(c2)n(C)c(=O)n3C)c1 | 0.2 | 45 | 0.91 | 0.5 | 1.1 | 78*
COc1ccc2[nH]c(=O)c(-c3nnn(-c4ccc(Cl)nc4)n3)cc2c1 | / | / | -0.7 | / | / | /
Cc1c(N=C/C=C2\N(C)c3ccccc3C2(C)C)c(=O)n(-c2ccccc2)n1C | 0.3 | -10 | -0.11 | 1.1 | -1.7 | 74*
CCOc1ccccc1NC(=O)c1ccc(F)c(S(=O)(=O)N2CCC3(CC2)OCCO3)c1 | 0.4 | 58* | -2 | 0.4 | 2.1 | 58*
CC(C)C(NC(=O)OCc1ccccc1)C(=O)OCC(=O)N1CCCCC1 (stereo not given) | 0.5 | 26 | 0.092 | 0.7 | 0.25 | 46
CCN(CC)CC(C)CNC(=O)CC(C(=O)N1CCc2ccccc21)n1ccnc1 (stereo not given) | / | / | 0.73 | / | 0.24 | /
CN(C)C(=O)COC(=O)/C=C/c1ccccc1[N+](=O)[O-] | 1.1 | -108 | -0.77 | 2.1* | / | -10
Cc1ccc(S(=O)(=O)NCCSc2nnnn2-c2cc(C)ccc2C)cc1 | 0.4 | -35 | -2.3 | 1.4 | -0.71 | 61*
CCCCn1c(=O)[nH]c(=O)c2c1nc(COc1ccc(C#N)cc1)n2CCC | 0.7 | 90* | -0.11 | 0.1 | 0.52 | 25
COc1ccc(OC)c(NC(=O)CSc2ccc3ccccc3c2)c1 | 0.7 | -29 | -0.03 | 1.3 | / | 32
CC(C)[C@H](NC(=O)OC(C)(C)C)C(=O)N/N=C/c1cccc2nccnc12 | 1 | 23 | 0.064 | 0.8 | / | -5
O=C(CSc1ncccc1-c1nc2ccccc2[nH]1)NCc1ccco1 | 0.5 | 55* | 0.44 | 0.4 | -2 | 48
O=C(Cc1ccccc1)NCCSCc1ccc(Cl)cc1 | 0.7 | 63* | -0.06 | 0.4 | / | 27
COCc1cc(C)n(CC(=O)Nc2ccccc2C(=O)OC)c(=O)c1C#N | 0.9 | 11 | 0.068 | 0.9 | 1.2 | 6
Cc1c(Cl)c(C(F)(F)F)nn1CC(=O)N1CCSCC1 | / | / | 0.8 | / | / | /
CCC1Nc2ccccc2-c2nnc(SC)nc2O1 (stereo not given) | 1 | 16 | -0.072 | 0.8 | / | 4
Cc1ccccc1-c1nc(-c2cccnc2)no1 | 0.4 | 36 | 0.00071 | 0.6 | 0.21 | 62*
COCCn1c(-c2ccc(OC)cc2)nc2oc3cc(OC)ccc3c(=O)c2c1=O | 1.1 | -3 | 0.32 | 1 | / | -5
COc1ccccc1-c1nnc2sc(-c3ccc(N(C)C)cc3)nn12 | / | / | / | / | 7.5* | /
CCN1CCN(C(=O)CCc2ccc(S(=O)(=O)NCCc3ccccc3)cc2)CC1 | / | / | 0.31 | / | / | /
COc1ccc(NC(=O)C2CCN(S(=O)(=O)c3cccnc3)CC2)cc1Cl | / | / | / | / | -0.099 | /
Cc1cc(C)n(S(=O)(=O)c2ccc3ccccc3c2)n1 | 0.4 | -133 | -0.0011 | 2.3* | 1.1 | 61*
COc1cc(CNCCc2ccccc2F)ccc1OCc1ccc(Cl)nc1 | 0.2 | 33 | 1.6 | 0.7 | / | 76*
SMILES | CYP2C19 activ | CYP2C9 inhib | DAT uptake mod | CYP2C9 activ | D1 allo mod | CYP2C19 inhib
CCc1ccc(N2CC(C(=O)Nc3ccccc3F)CC2=O)cc1 (stereo not given) | 0.5 | 82* | -0.059 | 0.2 | -0.59 | 46
Cc1cc(=O)oc(C)c1C(=O)N1CCc2c([nH]c3ccccc23)C1C(C)C (stereo not given) | 0.5 | 19 | 0.94 | 0.8 | / | 50*
CO/N=C(\Cn1ncc(N2CCCC2)c(Br)c1=O)c1ccc(Cl)cc1 | 0.1 | 86* | 1.7 | 0.1 | / | 89*
Oc1ccccc1C1=Nc2ncnn2C(c2ccccc2)C1 (stereo not given) | 0.5 | 48 | 0.52 | 0.5 | / | 54*
O=C(CSc1ccccc1)Nc1ccc(S(=O)(=O)NCC2CCCO2)cc1 (stereo not given) | 0.5 | 91* | -0.12 | 0.1 | 0.13 | 48
CN1CCN(c2nc(-c3ccncc3)nc3ccccc23)CC1 | 0.7 | 20 | 0.84 | 0.8 | -3.8* | 28
CCOc1ccc(S(=O)(=O)N(CC(=O)O)c2ccc(C)cc2)cc1 | 0.8 | 46 | -1.3 | 0.5 | 0.089 | 21
CC(=O)Nc1cc(-c2nn(C)c(=O)c3ccccc23)ccc1N1CCCCC1 | 0.8 | 57* | -0.022 | 0.4 | / | 20
CCN(CC)C(=O)C1CCCN(c2ccc([N+](=O)[O-])cc2/C=N/NC(=O)c2cccc([N+](=O)[O-])c2)C1 (stereo not given) | 0.6 | 45 | / | 0.6 | / | 38
COc1cccc(C(=O)NCc2cccnc2)c1 | 0.8 | -19 | -1.3 | 1.2 | -0.15 | 21
COc1ccccc1C(=O)Nc1ccc(N2CCN(S(C)(=O)=O)CC2)cc1 | 0.5 | -81 | -0.12 | 1.8 | -0.22 | 53*
Cc1cc(=O)n2nc(N3CCCC(C(=O)N4CCc5ccccc54)C3)sc2n1 (stereo not given) | 0.8 | 58* | -0.027 | 0.4 | 0.43 | 21
CC1=NN(C(=O)Cc2ccc([N+](=O)[O-])cc2)C(O)(c2ccccc2)C1 (stereo not given) | 0.4 | 33 | -0.42 | 0.7 | / | 59*
CC1CN(C(=O)c2cc3ccccc3oc2=O)CC(C)O1 (stereo not given) | 1 | -79 | 0.098 | 1.8 | -0.039 | -1
Cc1ccccc1CN1CCN(CC2CC3C=CC2C3)CC1 (stereo not given) | 0.4 | 13 | -0.024 | 0.9 | / | 61*
COc1ccc2oc(=O)c(C(=O)n3ccc(C)n3)cc2c1 | 0.9 | 5 | -0.9 | 0.9 | / | 5
COCCN1C(=O)N[C@@H](c2ccco2)C(C(=O)OC)=C1C | / | / | -0.34 | / | / | /
O=C(NCCC1=CCCCC1)c1ccc(=O)oc1 | 0.4 | 14 | -0.91 | 0.9 | / | 56*
O=C(NCc1ccccc1)C1=C[C@H](C2CCCCC2)C[C@H](OCCCCO)O1 | / | / | 2.1* | / | / | /
CCCC1CCc2c(c3ccccc3[nH]c2=O)O1 (stereo not given) | 0.6 | 25 | -0.0079 | 0.8 | / | 42
CCCCCOC(=O)NCC(O)c1ccccc1 (stereo not given) | 0.7 | 10 | 0.21 | 0.9 | -1.4 | 28
COc1ccccc1C1C(C(=O)c2sc(C)nc2C)=C(O)C(=O)N1CCN1CCOCC1 (stereo not given) | 1 | -8 | 1.5 | 1.1 | -0.23 | -4
CSCCC(NC(=O)c1ccc(Cl)cc1)C(=O)NC(C)(C)C (stereo not given) | 0.6 | 62* | 0.022 | 0.4 | / | 44
O=C(Nc1nc2cc3c(cc2s1)OCO3)C1=COCCO1 | / | / | -1.1 | / | -8.3* | /
COc1ccc(OC)c(NC(=O)CSc2ccccc2)c1 | 0.4 | -38 | 0.077 | 1.4 | 0.78 | 57*
COc1ccc(C)cc1S(=O)(=O)N(C)CC(=O)Nc1ccccc1 | 0.1 | 90* | 0.85 | 0.1 | -0.51 | 91*
CC(C)(C)OC(=O)N1CCCC1C(=O)NC(Cc1ccccc1)C(=O)O (stereo not given) | 1.2 | -30 | 0.5 | 1.3 | 0.12 | -20
Cc1cccc(OCCC(=O)Nc2c(C)n(C)n(-c3ccccc3)c2=O)c1 | 1 | -4 | 0.79 | 1 | -0.21 | -1
